The panel holds about 83,000 compounds, 20% with a hit somewhere; the sample as a whole holds those more often.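 Growth was measured after 48 h exposure to one concentration of compound in 96-well plates. Values under 10 count as active.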 Active and inactive are the calls of the source.
Each compound was assayed on SR leukemia (assay: NCI-60 one-dose screen, 48 h (100 = growth as untreated, 0 = no growth, -100 = all killed)). Conditions: 10 µM unless noted.

SMILES | growth
COCCOc1cc2ncnc(N3CCN(c4ncc(S(=O)(=O)N5CCCCC5)cn4)CC3)c2cc1OCCOC | 72.9% (inactive)
COC(=O)[C@]1(C)CCC[C@]2(C)[C@H]3C[C@H]4C(C(C)C)=C[C@]3(CC[C@H]21)[C@@H]1C(=O)CC[C@H](OCCC#N)[C@@H]14 | 58.9% (inactive)
O=C(O)CCN1C(=O)/C(=C/C(Cl)=C/c2ccccc2)SC1=S | 6.86% (active)
O=C(/C=C/c1cccc(Cl)c1)c1ccc(Nc2nc(Nc3ccc(F)cc3)nc(Nc3ccc(Cl)cc3)n2)cc1 | 75.6% (inactive)
CC(C)(Sc1cc(C(C)(C)C)c(O)c(C(C)(C)C)c1)Sc1cc(C(C)(C)C)c(OC(=O)CCCC(=O)O)c(C(C)(C)C)c1 | 28.1% (inactive)
Fc1cc2c(cc1Cl)N(c1ncnc3ccc(-c4ccc5n[nH]nc5c4)cc13)CC2 | 66.8% (inactive)
CCSC(SCC)c1ccc(Cl)cc1 | 109% (inactive)
O=C(Nc1nc2ccc(C(=O)N3CCN(/C=C/c4ccccc4)CC3)cc2s1)c1ccc(NCCc2ccccc2)c([N+](=O)[O-])c1 | -13.7% (active)
O=S(=O)(Nc1cc(F)cc(Cl)c1)c1ccc(-c2cnc(C3CC3)o2)cc1 | 25.4% (inactive)
COC(=O)c1c(C)nc(C)c2c1C(=O)C(Br)=C(NCc1ccccc1)C2=O | 27% (inactive)
COc1cc2c(c(OC)c1OC)CCC(c1cccc(C(=O)Nc3ccc(C#N)cc3)c1)O2 (configuration not stated) | 16.9% (inactive)
O=C1c2ccccc2-c2c1c1c(=O)[nH]c3ccccc3c1n2Cc1ccccc1 | 55.4% (inactive)
